From PubChem BioAssay (NCATS)
Values without a mark were called inactive. Activity calls are given as the source filed them. Calls follow the shape of the dose curve; as a rule, active = well fitted curve in the direction sought with a large enough effect; inconclusive = small, poorly fitted or top-dose-only effect, or another doubt; inactive = no such curve, though single readings can be large or run the other way.

test: Cellular Toxicity (caspase-3) BJ (AID 658); settings: BJ fibroblasts, luminescence; Potency: caspase-3 activation; series mostly up to 91.7 µM; caspase-3 activation: at the top concentration;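 as to caspase-3 activation: 0% = DMSO basal and 100% = 10 µM staurosporine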
Description: NIH Chemical Genomics Center [NCGC]
NIH Molecular Libraries Screening Centers Network [MLSCN]
National Institutes of Environmental Health Sciences [NIEHS]
National Toxicology Program [NTP]
We have developed a 1536-well cell-based assay for quantitative high throughput screening (qHTS) against a number of cell lines to determine in vitro caspase 3/7 activity of small molecules. This particular assay uses BJ cell line which is derived from normal human foreskin fibroblast.
NCGC Assay Protocol Summary:
The Caspase-Glo 3/7 assay (Promega) is a homogeneous method to measure caspase-3 and caspase-7 activities in cultured cells. The quantitation of caspase 3/7 activity is based on the cleavage of a peptide-aminoluciferin substrate. After caspase cleaves the substrate the free aminoluciferin is liberated and serves as the substrate of luciferase, which generates the light. The luminescent signal is proportional to amount of caspase 3/7 activity present.
Using the Caspase-Glo 3/7 assay, the amount of caspase 3/7 activity was measured in the BJ cell line with complete culture medium following compound treatment for 16 hours. The assay was performed in opaque white 1536-well plates. In the screen, staurosporine and tamoxifen were used as positive controls. Library compounds were measured for their ability to cause the activation of caspase 3/7 in the cell line, as reflected by an increase in luminescence signal, in a concentration-dependent manner. Data were normalized to the controls for basal activity (DMSO only) and 100% stimulation (10 uM staurosporine). AC50 values were determined from concentration-response data modeled with the standard Hill equation.
qHTS protocol for caspase 3/7 assay in the BJ cells
[Step] [Parameter] [Value] [Description]
1. Reagent; 5 uL; 1000 the BJ cells/well
2. Time; 5 hr; 37 °C incubation
4. Controls; 23 nL; Tamoxifen 0.23 uM to 100 uM & staurosporine 1.4 pM to 100 uM
5. Time; 16 hr; 37 °C incubation
6. Reagent; 5 uL; Caspase-Glo 3/7 reagent
7. Time; 1 hr; Room Temperature
8. Detection; Luminescence; Viewlux plate reader
Keywords: caspase 3/7, apoptosis, the BJ cell line, luminescence, NTPHTS, NTPHTS_NCGC, NIEHS, EPA, DSSTox, MLSMR, MLSCN, NIH Roadmap, qHTS, NCGC
Potency is read from the fitted curve at half-maximal effect.

Row | Compound | caspase-3 activation [%] | Potency
1 | CC(=O)OC1CC(C)OC(C)O1 (stereo not given) | 0.238 | –
2 | C=C(C#N)C(=O)OCC | -1.66 | –
3 | Nc1cc(C(=O)O)c(O)c(S(=O)(=O)O)c1 | -1.79 | –
4 | CC(=O)OCc1ccc2c(c1)OCO2 | -1.67 | –
5 | CC(/C=C/C=C(C)/C=C/C(=O)O)=C\C=C\C=C(C)\C=C\C=C(C)\C=C\C(=O)O | -7.6 | –
6 | Clc1nc2ccccc2nc1Cl | -0.308 | –
7 | C/C(Cl)=C/CCl | 0.119 | –
8 | CCCCCCN | 1.33 | –
9 | Nc1ccccc1O | 2.92 | –
10 | O=C1c2ccccc2C(=O)C1(O)O | -0.892 | –
11 | OCC(CBr)(CBr)CBr | 0.0382 | –
12 | COc1ccc(C(=O)Nc2ccccc2)cc1[N+](=O)[O-] | -0.583 | –
13 | O=c1[nH]ncc2ccccc12 | 1.05 | –
14 | CCOC(=O)C1OC1c1ccccc1 (stereo not given) | -0.105 | –
15 | Cc1cccnc1 | -1.44 | –
16 | O=Nc1ccc(Nc2ccccc2)cc1 | -4.92 | –
17 | OCC(CO)(CBr)CBr | -2.25 | –
18 | C[C@@H]1CC2(OC(O)[C@]3(C)O[C@H]23)O[C@H]2C[C@@]3(C)[C@@H]4CC[C@H]5C(C)(C)C(O[C@@H]6OC[C@@H](O)[C@H](O)[C@H]6O)CC[C@@]56C[C@@]46CC[C@]3(C)[C@@H]12 (stereo not given in full) | – | 31.6 µM (active)
19 | Nc1ccc(N)c(Cl)c1 | -0.943 | –
20 | COc1ccc(C)cc1N | -0.148 | –

Row | Compound | caspase-3 activation [%] | Potency
21 | Oc1ccc2c(c1)OCO2 | 0.237 | –
22 | CC(=O)OC(C(=O)c1ccccc1)c1ccccc1 (stereo not given) | 0.0904 | –
23 | O=C(O)c1ccc([N+](=O)[O-])cc1 | -1.05 | –
24 | S=C(NC1CCCCC1)NC1CCCCC1 | 0.814 | –
25 | CC(C)OCC1CO1 (stereo not given) | -0.0428 | –
26 | CC/C=C/C/C=C/C/C=C/CCCCCCCC(=O)OCC | 0.295 | –
27 | Oc1cc2c(cc1O)[C@H]1c3ccc(O)c(O)c3OC[C@@]1(O)C2 | -3.21 | –
28 | C/C=C/C=C/C=O | 0.936 | –
29 | CC(C)S | 0.601 | –
30 | c1ccc2c(c1)ccc1ccccc12 | 0.713 | –
31 | CN(C)c1ccc(C(=N)c2ccc(N(C)C)cc2)cc1 | -0.454 | –
32 | O=CC(=O)c1ccccc1 | 0.231 | –
33 | c1ccncc1 | -1.91 | –
34 | CC1=C(/C=C/C(C)=C/C=C/C(C)=C/C=O)C(C)(C)CCC1 | 11 | –
35 | C=C1CC[C@H](O)C/C1=C/C=C1\CCC[C@]2(C)[C@@H]([C@H](C)CCCC(C)C)CC[C@@H]12 | 1.4 | –
36 | OC1CCCCC1 | 0.361 | –
37 | O=C1OC(=O)c2ccccc21 | -0.392 | –
38 | CCCCCCCC/C=C\CCCCCCCC(=O)N(CCO)CCO | -1.38 | –
39 | Cc1cc(=O)oc2cc(O)cc(O)c12 | -1.12 | –
40 | O=C(OCc1ccccc1)c1ccccc1O | -0.515 | –
